Our source for the max response values is PubChem BioAssay AID2314 (National Center for Advancing Translational Sciences (NCATS), 2010).

Each structure is given as a SMILES string. About 37,000 (12%) of roughly 300,000 compounds were called active. The sample holds actives, similar compounds and a random draw of the others, so the mix is not that of the screen. No stated cut-off is given here; in the data, active means max response mostly above about 13% (no sharp cut-off); inactive means mostly below about 14%.

A short description of the assay: Cycloheximide Counterscreen for Small Molecule Inhibitors of Shiga Toxin. Further: read at 38.3 µM for the half of the compounds with a filed dose; 0% is about no effect. To be noted: cell reporter, cycloheximide protein synthesis inhibition counterscreen; stronger effect = higher value.
With `COCCOC(=O)C1=C(C)NC(=O)NC1c1cc2c(cc1Br)OCO2` (stereo unspecified), the max response is -5.73% (inactive). As to `COc1ccc(N2CCN(C(=S)Nc3ccc(S(N)(=O)=O)cc3)CC2)cc1`, the max response is -1.06% (inactive). Under `CSc1ccccc1OCc1cc(C(=O)N(C)CCc2c(C)n[nH]c2C)no1` stands 15.1% (inactive); under `O=C(c1noc2c1CCCC2)N1CCc2ccccc2C1`, 40.9% (active); under `COc1cccc(/C=C2/SC(=S)N(CC(=O)NC3C=CS(=O)(=O)C3)C2=O)c1` (stereo unspecified), 8.26% (inactive). As for `CCc1ccccc1NC(=S)Nc1cc(OC)c(NC(=O)C(C)C)cc1OC`, the max response is -6.46% (inactive). Under `CC(=O)OCCN(CCCn1c(-c2ccncc2)nc2ccccc21)c1nc(-c2ccc(C)cc2)cs1` stands -0.764% (inactive); under `C=CCN1C2CCCC1CC(NC(=S)Nc1cccc(OC)c1)C2` (stereo unspecified), -2.67% (inactive); under `O=C(COC(=O)c1ccc(Cl)nc1)NCc1cccs1`, -2.61% (inactive). Under `COc1ccc(NC(=O)c2cnc(NS(=O)(=O)c3ccccc3)nc2)cc1` stands -2.55% (inactive); under `CC(C)(C)c1ccc(CCC2OCC(CN3CCOCC3)O2)cc1` (stereo unspecified), 16.4% (inactive). Under `O=c1c2ccccc2nc(N/N=C/c2ccccc2)n1O` stands 11.3% (inactive); under `CCN(CC)C(=O)CSc1nc2ccccc2o1`, 21.2% (active); under `COC(=O)c1ccccc1NC(=O)CSc1n[nH]c(-c2ccncc2)n1`, -2.03% (inactive).

Regarding `O=C(O)c1ccc2c(c1)C(=O)N(c1ccc(/C=C/C(=O)c3ccccc3)cc1)C2=O`, the max response is 46.6% (active). With `Cc1ccc(C(=O)NC(=S)NCc2cccnc2)cc1`, the max response is 18.8% (inactive). Regarding `CN(C(=O)c1cccc(OC2CCN(S(=O)(=O)N(C)C)CC2)c1)C1CCOC1` (stereo unspecified), the max response was 16.6% (inactive).

Consider `COc1cc2c3c(c1)/C(=C1/SC(=S)NC1=O)C(=O)N3C(C)(C)C=C2C`, for which the max response is -0.91% (inactive). In the case of `COc1ccc(CC(=O)NCc2nnc(SCC(=O)Nc3ncc(C)s3)n2C)cc1`, the max response was 3.99% (inactive). Under `O=C(N/N=C\C1CC=CCC1)c1ccc(Br)o1` (stereo unspecified) stands 29.4% (active); under `CC(C(=O)N1CCN(c2ccccc2F)CC1)c1ccc([N+](=O)[O-])cc1` (stereo unspecified), -0.676% (inactive). Under `CCN(CC)/[N+]([O-])=N/Oc1cc(O/[N+]([O-])=N/N2CCCC2CO)c([N+](=O)[O-])cc1[N+](=O)[O-]` (stereo unspecified) stands -2.07% (inactive); under `COc1ccc(Cl)cc1NC(=O)C(C)N1CCc2ccccc21` (stereo unspecified), -0.595% (inactive); under `Cc1c(Cl)c([N+](=O)[O-])nn1Cc1ccc(C(=O)N/N=C\c2cc(Cl)ccc2O)o1`, 9.36% (inactive). Under `CCN(CC(=O)NCc1cccs1)C(=O)c1cccc(S(=O)(=O)Nc2ccccc2OC)c1` stands -1.21% (inactive); under `Cc1ccc(N2C(=O)C3C(c4ccccc4)(C2=O)C3(c2ccccc2)c2ccccc2)cc1` (stereo unspecified), -4.14% (inactive).

As for `CCOC(=O)c1[nH]c2c(c1C)C(=O)CC(c1ccc(N(C)C)cc1)C2` (stereo unspecified), the max response is 25.5% (active). Under `CNC(=O)c1csc(Cc2c(Cl)sc3ccc(Cl)cc23)n1` stands -2.08% (inactive); under `COc1ccc(C2CC(O)(c3ccccc3)Oc3cc(C)cc(C)c32)cc1` (stereo unspecified), 15.7% (inactive); under `CC(NC(=O)c1ccc(N2CCNCC2)c([N+](=O)[O-])c1)C12CC3CC(CC(C3)C1)C2` (stereo unspecified), -1.62% (inactive). As to `COc1ccc(C(=O)NC2CCN(C(=O)Nc3ccc(F)cc3)CC2)cc1`, the max response was -4.59% (inactive). For `CCOCC(=O)Nc1sc2c(c1C(=O)OCC)CCCC2`, the max response is -2.31% (inactive). Under `O=C(NC(=S)Nc1ccc(Cl)cc1Cl)C1CC1` stands 39.5% (active); under `CCOc1ccccc1C(=O)NC1CC2CCCC(C1)N2Cc1ccccc1` (stereo unspecified), -3.26% (inactive); under `CCc1ccccc1NC1c2ccccc2C(=O)N1c1cccnc1` (stereo unspecified), 1.65% (inactive).

Turning to `COCC1CCCN(Cc2cn[nH]c2-c2cc3ccccc3o2)C1` (stereo unspecified), the max response was 7.39% (inactive). Turning to `Cc1ccc2cccc(S(=O)(=O)N3CCN(c4ccccc4F)CC3)c2n1`, the max response is -1.96% (inactive). Under `CC(=O)c1cccc(OCc2cc(C(=O)NC(C)Cc3cccnc3)no2)c1` (stereo unspecified) stands 23% (active); under `CN(C)CCN=c1cc(-c2ccccc2)oc2ccc(Cl)cc12`, 23.6% (active); under `CCC(Cc1ccccc1)NC(=O)C1CCCCC1` (stereo unspecified), 5.22% (inactive). Under `CCn1c(NC(=O)c2nn(C)cc2Br)nc2ccccc21` stands -2.42% (inactive).

Consider `O=C(c1cc2cc(Br)cc(Br)c2oc1=O)N1CCOCC1`, for which the max response is 0.493% (inactive). With `CCOCCCNC(=O)C(NC(=O)CNC(=O)c1ccccc1)c1ccc(OC)cc1` (stereo unspecified), the max response is -3.78% (inactive). In the case of `O=C1C2C3C=CC(C4CC34)C2C(=O)N1/N=C/c1ccc(-c2ccccc2[N+](=O)[O-])o1` (stereo unspecified), the max response was 13.3% (active).

For the compound `O=C(CSc1ccc(-c2ccco2)nn1)NCc1ccc2c(c1)OCO2`, the max response is 3.12% (inactive). Under `Nc1nc(-c2sc3nc4c(cc3c2N)CCCC4)nc(N2CCOCC2)n1` stands 17.7% (active); under `CC(C)CNS(=O)(=O)c1ccc(C(=O)Nc2ccc3c(c2)OCO3)cc1`, -0.729% (inactive).

As to `COC(=O)c1ccc(Oc2nc(NC(C)C)nc(SC)n2)cc1`, the max response is 9.19% (active). Under `COc1ccccc1N1CCN(S(=O)(=O)c2ccc(Cl)cc2)CC1` stands -4.44% (inactive); under `O=C(Nc1ccncc1)c1ccc([N+](=O)[O-])cc1Cl`, -4.24% (inactive); under `CCOc1ccc(Nc2nc(Cl)nc(N3CCN(c4ccc(OC)cc4)CC3)n2)cc1`, 1.38% (inactive). As to `Cc1ccc2ccc3c(c2n1)NS(=O)(=O)c1ccccc1-3`, the max response is 9.31% (inactive). On to `Cc1ccc2nc(S(=O)(=O)O)[nH]c2c1`, for which the max response is -7.91% (inactive). Consider `CCOC(=O)N1CCN(Cc2nc3cc(NC(=O)CC)ccc3n2CC)CC1`, for which the max response is -2.89% (inactive).

Take `CC(C)CNc1ncnc2c1cnn2Cc1ccc(Cl)cc1`: the max response is -1.18% (inactive). Under `Cc1cccc(NS(=O)(=O)c2cc(Cl)ccc2Cl)n1` stands -0.991% (inactive); under `COc1ccc(C(=O)NC2CC2)cc1OC1CCN(C/C=C/c2ccccc2)CC1`, 2.49% (inactive).

In the case of `COc1ccc(-c2onc3ccc(C(C)=O)cc23)cc1`, the max response was 2.44% (inactive).

As for `COc1ccccc1-c1noc(CSc2nc(C)cc(=O)[nH]2)n1`, the max response was 1.82% (inactive).

As for `NC(=O)c1cc(-c2cccnc2)nc2ccc(Br)cc12`, the max response was 0.502% (inactive). As to `CCS(=O)(=O)N1CCC(N2CCN(c3ccccc3)CC2)CC1`, the max response is -2.51% (inactive).

Regarding `NC(=O)CC(NC(=O)Cc1ccc(Br)cc1)c1ccc(NC2CC3CCC2C3)c([N+](=O)[O-])c1` (stereo unspecified), the max response was 8.14% (inactive).

With `COc1ccc(-c2oc3ncn(Cc4ccco4)c(=N)c3c2-c2ccc(OC)cc2)cc1`, the max response was -1.11% (inactive). Consider `O=S(=O)(NCCc1ccncc1)c1ccccc1`, for which the max response was -2.7% (inactive). As for `CON(C)S(=O)(=O)c1ccc2c(c1)NC(=O)C1CCCN21` (stereo unspecified), the max response was -1.81% (inactive). For `C/C(=N\NC(=O)c1cc(-c2ccc(O)cc2)nc2ccccc12)c1cccnc1`, the max response was 17% (inactive). Under `O=c1[nH]cccc1-c1nc2ccccc2n1Cc1ccc(Cl)cc1` stands -10.6% (inactive). For `O=C(Nc1nc2c(F)cc(F)cc2s1)C1COc2ccccc2O1` (stereo unspecified), the max response is 24.7% (active). Under `CC1CN(C(=S)Nc2ccc(Br)cc2Cl)CC(C)O1` (stereo unspecified) stands 0.924% (inactive); under `O=S(=O)(N/N=C\c1cccn1-c1ccccc1)c1ccc2ccccc2c1`, -3.05% (inactive). Regarding `CCCc1ccc(OCCNC(=O)c2ccco2)cc1`, the max response was 37.4% (active).

As for `COCC1CCCN(Cc2nc(-c3ccc4c(c3)OCO4)no2)C1` (stereo unspecified), the max response was 42.1% (active).

Consider `O=C(/C=C/c1ccc(Cl)cc1)Nc1ccc(S(=O)(=O)Nc2ncccn2)cc1`, for which the max response was 5.75% (inactive). Under `Cc1ccc(C(CNC(=O)Nc2cccc(C)c2)N2CCN(C)CC2)cc1` (stereo unspecified) stands -4.7% (inactive); under `CCOc1c(CNCc2ccc(C(=O)O)cc2)cccc1OC`, -3.44% (inactive). Under `CCOC(=O)c1c(C)[nH]c(C(=O)NCc2ccccc2OC)c1C` stands 17% (active); under `COc1cccc(-n2c(SCC(=O)c3c[nH]c4ccccc34)nc3ccccc3c2=O)c1`, -2.32% (inactive). Consider `COc1cccc(NC(=O)N2C3CCCC2CC(NC(C)=O)C3)c1` (stereo unspecified), for which the max response was -3.34% (inactive).

In the case of `CCOc1nc(-c2ccc(OC)cc2)ccc1-c1noc(-c2cc(OC)c(OC)c(OC)c2)n1`, the max response was 8.08% (inactive). Regarding `COc1ccc(C(=O)Nc2sc(C)c(C)c2CN2CCOCC2)cc1`, the max response is 80% (active). Under `CC(Oc1ccc(-c2ccccc2)c(F)c1)c1ccn(S(=O)(=O)c2cccc3ccccc23)n1` (stereo unspecified) stands -1.64% (inactive); under `O=C(c1ccco1)N1CCN=C1SCc1cccc(Cl)c1`, -6.49% (inactive).

`Cc1ccc(CC2CC(=O)N(c3ccc4c(c3)OCCO4)C2=O)cc1` (stereo unspecified): the max response was 21.2% (inactive).

As for `Cn1cnc([N+](=O)[O-])c1Sc1ccccc1`, the max response is -3.34% (inactive).

As to `O=C(OCC(=O)N1CCN(C(=O)c2ccco2)CC1)c1ccccc1Cc1ccccc1`, the max response is 34.9% (inactive). Consider `O=C(NCCCN1CCOCC1)c1cc(-c2ccc(Cl)cc2)on1`, for which the max response is -2.13% (inactive). Turning to `O=C(Cn1nnc(-c2ccccc2)n1)NCc1ccccc1`, the max response is -2.67% (inactive). Under `Cc1ccc(NS(=O)(=O)c2cn(C)c(=O)n(C)c2=O)c(C)c1` stands -0.304% (inactive). Turning to `Cc1nc2ccc(NC(=S)N3CCC(C)CC3)cc2nc1C`, the max response is 29.7% (active). Under `COc1ccc(C(=O)CSc2nccc(=O)[nH]2)cc1` stands 8.3% (inactive). Turning to `Cc1ccc(NS(=O)(=O)c2ccc3c(c2)n(C)c(=O)c(=O)n3C)c(C)c1`, the max response was 1.12% (inactive). Under `Cc1ccc2c(c1)NCC(C(=O)NC1CCC(C)CC1)O2` (stereo unspecified) stands 41.1% (active); under `O=C(C1CCCO1)N1CCN(C(=S)NC2CC2)CC1` (stereo unspecified), -1.72% (inactive).

In the case of `Cc1cc(CN(C)C(=O)c2cc(COc3ccc(C)c(C)c3)on2)n[nH]1`, the max response was 46% (active). Under `CCOc1ccc(C(C)=O)cc1COC(=O)c1cnc(Cl)c(Cl)c1` stands -0.208% (inactive); under `CCn1c(=S)[nH]c2sc3c(c2c1=O)CCCCC3`, -1.45% (inactive).
